PNC assembly inh = inhibitors of perinucleolar compartment assembly; PC3M PTB-GFP, PNC prevalence imaging, 16 h; hits give low values; activity change (PNC), negative = inhibition, % at 10 µM; actives 3.1% (n = 140,000);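 active = readout at or below -70, meaning at least 70% loss of cells showing the perinucleolar compartment, a nuclear body marking cancer cells; inconclusive = readout between -30 and a set limit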;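 also: plate controls were DMSO wells for no effect and camptothecin positive control wells for full effect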
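PC3M cells stably expressing PTB-GFP, 750–1000 cells/well, treated 16 h at 37 °C with compound (23 nl of library stock), in duplicate. After paraformaldehyde fixation and Hoechst stain, imaged at 20x; PNC prevalence scored by image analysis.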
HTT cytoprotect = protects HTT-Q103 PC12 cells, measured by ATP; PC12 HTT-Q103 induced, cytoprotection, ATP luminescence, 40 h; Potency, µM (titrated, usually from 56.4 µM), without a hit: cytoprotection (ATP increase), actives largely listed as activators; actives 0.14% (n = 230,000); AID 1471; also: potency is read from the fitted curve at half-maximal effect; % of control where 0% means no effect; nearly all actives have a fitted effect of over 45% in size
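Rat PC12, Q103 Htt exon1-GFP fusion, ecdysone promoter; tebufenozide inducer 100 nM final; compound titration; qHTS, 1500 cells/well; ATPlite luminescent read.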
HPGD inh = HPGD (human) dehydrogenase inhibition; P15428; purified HPGD, NADH fluorescence kinetic, PGE2 substrate; Potency, µM, inactives show at the top dose activity change, negative = inhibition, actives largely listed as inhibitors; actives 4.3% (n = 150,000); AID 894; active = well fitted inhibition curve with a large enough effect, not every such curve was filed as active; inconclusive = small, poorly fitted or top-dose-only effect, or another doubt; inactive = no such curve, though single readings can be large or run the other way; also: potency is read from the fitted curve at half-maximal effect; % is scaled to controls: 0 for no effect and ±100 for the full control effect
Target sequence (P15428 whole entry, looked up): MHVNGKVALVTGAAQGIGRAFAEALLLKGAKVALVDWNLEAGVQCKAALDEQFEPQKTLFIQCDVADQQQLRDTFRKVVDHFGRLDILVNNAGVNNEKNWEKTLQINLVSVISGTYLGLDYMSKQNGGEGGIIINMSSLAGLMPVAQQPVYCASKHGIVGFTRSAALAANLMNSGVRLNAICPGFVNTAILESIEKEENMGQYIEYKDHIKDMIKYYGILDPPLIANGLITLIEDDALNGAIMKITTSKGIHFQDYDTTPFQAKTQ
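NADH formation kinetics: reaction with 30 uM PGE2 and 1 mM NAD+ (final), 20 nM enzyme, Tris-HCl pH 8 with Tween 20, after 15 min compound preincubation at room temperature. Fluorescence change, last versus first of five reads.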
CBFb-RUNX1 inh = inhibitors of human CBF-beta and RUNX1 interaction; Q01196+Q13951; AlphaScreen CBFb-His/RUNX1-biotin binding, biochemical; Potency, µM (highest dose often 59.8 µM), for inactives: top-dose activity, negative = inhibition, actives largely listed as inhibitors; 230,000 tested, under 10 active; also: % of control where 0% means no effect
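Room-temperature protein-protein interaction test with 30 nM each of His-tagged CBF-beta and biotinylated RUNX1, 15 min with compound, then 90 min with nickel plus streptavidin beads. Signal read in AlphaScreen mode.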
ALDH1A1 inh = blocks purified human ALDH1A1 activity; Potency, µM (series often up to 75.3 µM), for the others: at the top dose activity, negative = inhibition, actives largely listed as inhibitors; Purified ALDH1A1, NADH fluorescence, propionaldehyde substrate; actives 7.3% (n = 220,000); P00352; active = well fitted inhibition curve with a large enough effect, not every such curve was filed as active; inconclusive = small, poorly fitted or top-dose-only effect, or another doubt; inactive = no such curve, though single readings can be large or run the other way;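 also: potency is read from the fitted curve at half-maximal effect; plate controls were no enzyme wells and a reference inhibitor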
Target sequence (P00352 whole entry, looked up): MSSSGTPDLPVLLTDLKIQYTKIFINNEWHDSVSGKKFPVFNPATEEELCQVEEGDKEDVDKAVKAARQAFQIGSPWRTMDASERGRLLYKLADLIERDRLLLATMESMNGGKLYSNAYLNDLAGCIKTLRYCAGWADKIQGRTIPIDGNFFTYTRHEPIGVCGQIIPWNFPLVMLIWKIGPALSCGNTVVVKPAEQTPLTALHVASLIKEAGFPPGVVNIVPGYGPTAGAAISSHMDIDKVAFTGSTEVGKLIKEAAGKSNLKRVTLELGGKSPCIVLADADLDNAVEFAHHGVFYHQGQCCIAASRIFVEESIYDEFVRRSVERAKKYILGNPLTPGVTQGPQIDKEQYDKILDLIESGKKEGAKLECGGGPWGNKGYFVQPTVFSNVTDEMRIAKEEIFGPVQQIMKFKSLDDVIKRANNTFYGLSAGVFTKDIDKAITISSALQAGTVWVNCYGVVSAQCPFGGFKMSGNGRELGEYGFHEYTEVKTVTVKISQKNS
HttQ103 aggreg = mutant huntingtin aggregation inhibition. AID 1688. actives 1.1% (n = 220,000). PC12 HttQ103-GFP aggregates, Acumen cytometry, 40 h. Potency, µM (titrated, usually from 46.1 µM), inactives show at the highest dose activity change, negative = inhibition, usual class: inhibitors; also: potency is read from the fitted curve at half-maximal effect; % is scaled to controls: 0 for no effect and ±100 for the full control effect; nearly all actives have a fitted effect of over 60% in size
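Ecdysone-promoter PC12 model expressing HTT exon 1 Q103 fused to GFP, induced by tebufenozide at 100 nM final. Compounds titrated; aggregates sized 1–25 µm scored on a 488 nm laser cytometer.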
An asterisk follows results filed as active; ? = inconclusive; / = no result given; [ ] = dose if it differs, or a comment. Compounds with a hit are over-represented: about 11% of the library has one in this group of screens. Unless noted, calls follow the shape of the dose curve; as a rule, active = well fitted curve in the direction sought with a large enough effect; inconclusive = small, poorly fitted or top-dose-only effect, or another doubt; inactive = no such curve, though single readings can be large; an effect the other way counts as inactive or inconclusive.

SMILES | PNC assembly inh | HTT cytoprotect | HPGD inh | CBFb-RUNX1 inh | ALDH1A1 inh | HttQ103 aggreg
N/C(Cc1nc2ccccc2s1)=N\O | / | -9.2%[10 µM] | / | -5.8% | / | -5.0%[9.22 µM]
CCC[C@@H]1C[C@@]1(CCC)C(NC(=O)c1ccccc1)c1cccc(Cl)c1 (stereo partly drawn) | / | -50.4% | -5.5% | 9.6% | 3.0% | /
CC(=O)[C@H]([C@@H](c1ccccc1)N1CCOCC1)N1CCOCC1 | / | 3.4%[10 µM] | / | / | / | /
CC(C)CNC(=S)NC(=O)c1ccccc1Cl | -134.0* | 25.6%[10 µM] | -7.6% | -5.3% | -5.6% | 9.2%
O=C(O)c1ccc(/C=N/NC(=O)c2cc(-c3cccs3)nc3ccccc23)cc1 | -106.7* | -10.6%[10 µM] | ? | 11.0% | ? | -7.3%
CCC1=C(OC(=O)N(CC)CC)N2C(=O)OC(=NCCOC)[C@]2(C)[C@H]2C1=CC[C@H]1C(=O)N(CC(=O)OC)C(=O)[C@H]12 | / | -32.4% | -15.0% | 2.4% | 28.2µM* | /
COc1ccc(C2NC(=O)C(C#N)=C(S)N2c2ccc(C)cc2)cc1OC (stereo not drawn) | / | 8.0%[10 µM] | / | 16.7% | 17.8µM* | -9.6%[9.22 µM]
O=C(O/N=C1/CCSc2ccccc21)c1ccccc1 | 32.2 | 9.3% | 17.8µM* | 22.1% | 18.9µM* | -1.0%
COc1ccccc1CNc1ncnc2cc(Cl)ccc12 | / | -4.5% | / | 0.7% | ? | 1.6%[9.22 µM]
COc1ccc2c(c1OC)C(=O)OC2Nc1nc(-c2cccc([N+](=O)[O-])c2)cs1 (stereo not drawn) | / | -10.0%[10 µM] | / | -3.2% | ? | 6.6%[9.22 µM]
CCOC(=O)c1c(C)oc2c1c(C(c1cccnc1)N1CCOCC1)c(O)c1ccccc12 (stereo not drawn) | 23.4 | -12.5% | 22.4µM* | -16.0% | 7.08µM* | 3.2%
CC(C)=C1CCC(C)CC1=O (stereo not drawn) | / | 6.0% | -9.1% | 2.8%[21.7 µM] | 1.4% | /
CNC(=O)c1nnsc1S(=O)(=O)c1ccc(Cl)cc1 | / | -140.1% | / | -2.6% | 2µM* | 3.16µM*
Cn1nc(-c2ccc(N3CCN(CCO)CC3)c([N+](=O)[O-])c2)c2ccccc2c1=O | / | 2.9%[10 µM] | / | -1.2% | 4.47µM* | 14.1%[9.22 µM]
CC1=CC(C)(C)NC(=S)N1c1ccccc1C | / | -13.8% | / | -23.2% | -6.5% | 1.8%
COc1ccc(-c2nc3cnc(N4CCNCC4)nc3n(-c3ccccc3)c2=O)cc1 | / | -115.9% | ? | / | ? | /
O=C(O)C1Cc2ccccc2CN1C(=O)CCl (stereo not drawn) | / | -62.4% | / | 2.0% | ? | 9.2%
COc1ccc(C(=O)N2CCC3(CCCN(C(=O)Nc4cccc(F)c4)C3)CC2)cc1 | / | -54.7% | -6.8% | / | 2.6% | /
Cc1[nH]n(-c2ccccc2)c(=S)c1C=Nc1cccc([N+](=O)[O-])c1 | -22.3 | 10.8% | 8.91µM* | -1.6% | 5.62µM* | 18.9%
Cc1ccnc(NC(=O)CCC(=O)N(CC(=O)NCCc2ccccc2)Cc2ccco2)c1 | 3.6 | 15.0% | -6.7% | -1.0% | 7.94µM* | 20.0%
Oc1ccccc1OCc1nc2ccccc2s1 | 15.2 | -19.3% | 12.6µM* | 5.8% | -12.2% | -11.1%
O=C(CCn1c(=O)c2ccccc2n(Cc2cccc([N+](=O)[O-])c2)c1=O)N1CCc2ccccc2C1 | 43.5 | 11.9%[10 µM] | 15.8µM* | -16.4% | ? | 17.2%
COc1ccc(S(=O)(=O)N2CCCC(C(=O)NC3CCCCC3)C2)cc1 (stereo not drawn) | -102.2* | -7.2%[10 µM] | -16.6% | -2.8% | 7.7% | -20.9%
Cn1cccc1C(=O)Nc1nc(-c2ccccn2)cs1 | 34.7 | -5.5% | 28.2µM* | -23.5% | 14.1µM* | 12.6µM*
O=C(CCS(=O)(=O)c1cccc2nsnc12)N1CCN(Cc2ccc3c(c2)OCO3)CC1 | -12.9 | 4.6% | -5.5% | -0.1% | ? | 1.5%
SMILES | PNC assembly inh | HTT cytoprotect | HPGD inh | CBFb-RUNX1 inh | ALDH1A1 inh | HttQ103 aggreg
O=c1c(-c2cccs2)nc2cncnc2n1C1CC1 | / | -36.6% | ? | / | ? | /
Cc1cc(C(=O)N/N=C/c2ccc(N(C)C)cc2)c2ccccc2n1 | / | -97.8% | / | -6.0% | 35.5µM* | -10.9%
CCOC(=O)c1c(-c2ccccc2Cl)csc1NC(=O)CSc1nc(C)cc(=O)[nH]1 | 41.4 | 11.9%[10 µM] | 14.1µM* | -17.9% | 8.5% | 4.4%
O=C(CN1CCN(Cc2ccccc2)CC1)c1c[nH]c2ccccc12 | -1.3 | -16.4% | -7.0% | 8.9% | 25.1µM* | 14.5%
CCCCN1CC[C@@H]2C=CC[C@H](C(=O)OC)[C@@H]2C1=O | / | 25.8%[96.6 µM] | -2.2% | -4.1%[89.1 µM] | -0.6%[120 µM] | /
CCCCC(=O)NC(=S)NNC(=O)CC | -94.1* | 15.3%[1.9 µM] | -12.3% | 13.9% | 22.4µM* | -24.4%
O=c1c(Cc2c(F)cccc2Cl)c(O)ccn1Cc1ccc2c(c1)OCO2 | / | -17.0% | / | 12.6% | 7.94µM* | -6.5%
CC(=O)Nc1ccc(NC(=O)COC(=O)c2c3c(nc4ccccc24)CCN(Cc2ccccc2)C3)cc1 | 11.2 | 5.9%[10 µM] | / | -6.4% | 7.08µM* | 3.98µM*
O=C(/C=C/c1ccccc1)NCCSCc1ccc(Cl)cc1 | -5.0 | 10.5%[10 µM] | -11.0% | 14.1% | -0.2% | 12.1%
O=C1C(Nc2cccc(O)c2)=C(N2CCCCC2)C(=O)c2ccccc21 | 47.2 | -81.2% | -10.6% | 0.0% | ? | ?
C=CCNc1sc(C(=O)c2cccs2)c(N)c1C#N | -118.9* | -13.0%[10 µM] | -6.7% | 4.2% | ? | -5.8%
CC(=O)c1ccc(NC(=O)c2ccc3nc(-c4ccco4)c(-c4ccco4)nc3c2)cc1 | -14.2 | -24.5% | ? | ? | 3.16µM* | 16.9%
Cc1[nH]c2ccccc2c1/C=N/NC(=O)c1cc(-c2cccs2)[nH]n1 | 10.4 | 9.4%[10 µM] | -22.5% | -7.5% | -3.4% | -22.9%
CC1CC(=O)C=C(O)C1C(=O)OC(C)(C)C (stereo not drawn) | 29.0 | -16.1% | -2.9% | 8.1% | -0.7% | 23.0%
O=C(O)CSc1cc(C(=O)c2cc(F)ccc2O)cn2c(=O)c3c(-c4ccccc4)csc3nc12 | / | -23.8%[10 µM] | / | -19.6% | 7.94µM* | -26.8%[9.22 µM]
CCC[C@H](Sc1nc(N)nc2nc[nH]c12)C(=O)O | / | -1.2%[10 µM] | -12.7% | / | 11.9%[13.5 µM] | /
CC(=O)Nc1ccccc1OCC(=O)N(Cc1ccccc1)C(C)C | 15.4 | -20.3%[10 µM] | -4.6% | -9.0% | -1.5% | 19.6%
CCn1c(SCc2ccc(Cl)cc2)nc2nc3c(cc2c1=O)CCCC3 | 0.7 | -0.4%[10 µM] | -24.8% | -21.7% | 12.6µM* | 4.7%
COC(=O)c1cc(C(=O)OC)cc(-n2c(C)cc(C(=O)CC#N)c2C)c1 | ? | -8.1% | -25.4% | -5.7% | ? | 25.5%
